Bioassay records from PubChem BioAssay.
Sampled rows, rich in hits. Any-hit rate of the full collection: about 32%.
CYP2C9 activ: CYP2C9 (human) activation; activation factor at 5 µM; P11712; 1.4% of 96,000 active; recombinant CYP2C9, luciferin-H conversion, luminescence; hits give high values; factor 1 = untreated enzyme, 0 = blocked;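 active means activation factor of 2 or more for CYP2C9 at a 5 µM dose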
CYP2C19 activ: increases human CYP2C19 enzyme activity. P33261. recombinant CYP2C19, luciferin-H EGE luminescence; hits give high values; 0 = fully inhibited enzyme, 1 = untreated enzyme. activation factor at 5 µM. 96,000 tested, under 10 active. AID 1025;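 active means activation factor of at least 2 at 5 µM in the primary screen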
Target sequence (P33261 whole entry, looked up): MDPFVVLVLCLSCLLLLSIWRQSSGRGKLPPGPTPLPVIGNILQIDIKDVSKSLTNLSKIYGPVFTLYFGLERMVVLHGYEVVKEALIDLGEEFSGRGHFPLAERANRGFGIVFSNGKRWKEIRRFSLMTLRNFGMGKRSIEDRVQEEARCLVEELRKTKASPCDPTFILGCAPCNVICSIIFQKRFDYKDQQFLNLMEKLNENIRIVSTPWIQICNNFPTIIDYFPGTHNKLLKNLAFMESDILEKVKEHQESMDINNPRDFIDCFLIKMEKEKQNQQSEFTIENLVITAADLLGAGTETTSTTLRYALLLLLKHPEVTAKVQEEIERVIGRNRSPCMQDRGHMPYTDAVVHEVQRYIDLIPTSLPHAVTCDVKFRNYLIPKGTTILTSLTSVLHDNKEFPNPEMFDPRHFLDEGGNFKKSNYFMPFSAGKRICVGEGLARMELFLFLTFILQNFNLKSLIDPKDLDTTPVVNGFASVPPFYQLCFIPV
PostGolgi yeast: growth inhibition of a yeast mutant, post-Golgi transport screen. post-Golgi transport phenotypic cell assay. 0.9% of 98,000 active. inhibition, % at 10 µM. AID 739;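 further: yeast cells grown in 1536-well plates; yeast grown about 18 h at 30C before absorbance read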
CYP2C9 inh: blocks human cytochrome P450 2C9. CYP2C9 Supersomes, luciferin-H conversion, luminescence. AID 777. inhibition, % at 5 µM. 20% of 96,000 active. P11712;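 active means blocking of liver enzyme CYP2C9 beyond about 50% at 5 µM, limit read from the data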
CYP2C19 inhib: blocks human cytochrome P450 2C19. P33261. CYP2C19 Supersomes, luciferin-H EGE luminescence, 30 min. inhibition, % at 5 µM. 21% of 96,000 active. AID 778;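 active means CYP2C19 inhibition above a set limit at 5 µM in the primary screen, cut at about 50% in these data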
PostGolgi ctrl: inhibits growth of the yeast control strain; efflux-deficient yeast background strain, growth absorbance A615, 16 h; inhibition, % at 10 µM; 5% of 98,000 active
Large screens that a line does not name were inactive. Unless noted, no stated cut-off is given here; in the data, active means inhibition above about 30%; inactive means the rest.

O=C(/C=C/c1ccccc1)NC(=S)Nc1ccc(N2CCOCC2)c(Cl)c1	none
CCN1CCc2nc(SCC(=O)Nc3ccc(OC)cc3)c(C#N)cc2C1	CYP2C9 inh 72.9
CC(=O)c1ccc(OCCCC(=O)NCC(c2ccco2)N(C)C)cc1 (stereo unspecified)	CYP2C9 inh 63, CYP2C19 inhib 81
CN1C(=O)C(O)(CC(=O)c2ccc(F)cc2)c2cc(Br)ccc21 (stereo unspecified)	CYP2C19 inhib 79.2
CCC(C)(C)NC(=O)CN(C(=O)CNS(=O)(=O)c1ccc(C)cc1)c1ccc2c(c1)OCCO2	CYP2C9 inh 54
C(=N\c1ncnc2sccc12)/NOCc1ccccc1	CYP2C9 inh 56.1, CYP2C19 inhib 83.9, PostGolgi ctrl 65.8
Cn1c(CNc2nc(-c3ccccc3)cs2)nnc1SCC(=O)N1CCc2ccccc21	none
NC(=O)/C(=N\OC(=O)c1ccco1)c1nc(-c2ccc(Br)cc2)cs1	none
O=C(/C=N/O)NCc1ccncc1	none
Cc1ccc(S(=O)(=O)N(C)CC(=O)Nc2nc3ccccc3s2)cc1	none
N#CC(C(=O)NC1CCCCC1)c1nc2ccccc2nc1N1CCN(c2ccc(F)cc2)CC1 (stereo unspecified)	none
CSc1cccc(NC(=O)Cn2cccc2)c1	none
Cc1ccc[n+](/C(C(=S)NCc2ccco2)=C(/[O-])c2ccccc2Cl)c1	none
CCN1CCN(C(C(=O)NC2CCCCC2)c2ccc(Cl)cc2)CC1 (stereo unspecified)	none
CCCN(CCC)CCCNC(=O)c1cc2cc3ccc(OC)cc3nc2o1	PostGolgi ctrl 40
O=S(=O)(c1ccccc1)N1CCN(C2CCCCCCC2)CC1	none
CNc1oc(-c2ccc(Cl)cc2)nc1C#N	none
COc1cccc(C(=O)CN(C(=O)c2ccc(Cl)c(Cl)c2)N2C(=O)c3ccccc3C2=O)c1	none
O=C(CC1(O)C(=O)Nc2cc(Cl)cc(Cl)c21)c1ccccc1O (stereo unspecified)	none (no result: CYP2C9 activ, CYP2C19 activ, CYP2C9 inh, CYP2C19 inhib)
CCn1c(SCC(=O)N(C(C)C)C(C)C)nnc1-c1cc2ccccc2cc1O	CYP2C9 inh 56.6, CYP2C19 inhib 64.6, PostGolgi ctrl 46.1
CCOC(=O)c1c(C)nn(Cc2cccc(Cl)c2)c1N	CYP2C9 inh 90
Cc1nnc(-c2cccc(Br)c2)c2cn(-c3cccc(Br)c3)nc12	none
Cc1cc(Cl)c(S(=O)(=O)N2CCCC2)cc1OCC(=O)NC1CCCCC1	CYP2C9 inh 77, CYP2C19 inhib 95
CCCc1ccc(OCCNC(C)=O)cc1	none (no result: CYP2C9 activ, CYP2C19 activ, CYP2C9 inh, CYP2C19 inhib)
CCOc1ccc2nc(NC(=O)COC)sc2c1	none
Cc1ccc(S(=O)(=O)N2CCN(C(=O)c3cc4c(C)nn(-c5ccccc5C)c4s3)CC2)cc1	CYP2C9 inh 63
CC(C)Cc1cc(C(=O)N2CCN(C(c3ccccc3)c3ccccc3)CC2)no1	CYP2C9 inh 78.7
O=C(NCCc1ccc(Cl)cc1)c1ncn[nH]1	none
O=C(NCCC1=CCCCC1)C(=O)NCc1ccccc1Cl	PostGolgi ctrl 34
Cc1cc(C(=O)NCCC2=CCCCC2)c(C)o1	CYP2C19 inhib 61
COC(=O)c1ccccc1S(=O)(=O)N(Cc1cc2cc3c(cc2[nH]c1=O)OCO3)C1CCCCC1	none
Cc1c(C(=O)Nc2ccc(Cl)cc2)c2ccccn2c1C(=O)c1ccc([N+](=O)[O-])cc1	CYP2C9 inh 81
CCc1ccccc1N1C(=O)C2CC(C)=C(C)CC2C1=O (stereo unspecified)	CYP2C9 inh 51.4
COc1ccc(S(=O)(=O)Nc2cc(C)nn2-c2ccccc2)cc1	CYP2C9 inh 97.9
CCn1c(SCC(=O)NCc2ccco2)nc2c(c1=O)SC(C)C2 (stereo unspecified)	none
CCOc1ccc2[nH]c3c(N4CCN(c5ccccn5)CC4)ncnc3c2c1	CYP2C9 inh 68.8, CYP2C19 inhib 80.0
O=C(CSC(=S)N1CCOCC1)Nc1nc(-c2ccccc2)c(-c2ccccc2)o1	PostGolgi ctrl 35
CCc1nnc(NC(=O)CSc2nnc(-c3ccccc3NC(=O)c3ccccc3)o2)s1	CYP2C9 inh 51
COc1cccc(C(=O)N2CCN(C(=O)c3cccs3)CC2)c1OC	none
CC(=O)c1c(C)nc(-c2ccc(Cl)cc2)nc1NC(=O)C(C)C	CYP2C9 inh 94, CYP2C19 inhib 62
CCc1ccc(N(CC(=O)NC2CCCC2)S(=O)(=O)c2c(C)noc2C)cc1	CYP2C9 inh 64
Cn1cnnc1SCC(=O)Nc1ccc2nc(SCc3ccccc3F)sc2c1	CYP2C9 inh 60.0
Nc1ccc(S(=O)(=O)N2CCCc3ccccc32)cc1	CYP2C9 activ 3.7, CYP2C19 inhib 74
CC1CCN(CCc2nc3cc(NC(=O)NC4CCCCC4)ccc3n2C)CC1	none
Cc1c(Cl)c(C(F)(F)F)nn1CC(=O)N1CCSCC1	none (no result: CYP2C9 activ, CYP2C19 activ, CYP2C9 inh, CYP2C19 inhib)
CC1CCC(C(C)C)C(OC(=O)CSc2nc(N)cc(=O)[nH]2)C1 (stereo unspecified)	PostGolgi ctrl 41.8
CN(C1CCS(=O)(=O)C1)S(=O)(=O)c1cccc2nsnc12 (stereo unspecified)	none
Cc1nn(Cc2ccccc2)c(Cl)c1C(=O)OCc1nnc(-c2ccccc2)o1	CYP2C9 inh 86, CYP2C19 inhib 92
COC(=O)C1=C(C)N2C(=O)CSC2=NC1c1ccc2c(c1)OCO2 (stereo unspecified)	CYP2C9 inh 50, CYP2C19 inhib 65 (no result: PostGolgi yeast, PostGolgi ctrl)
Cc1cc(C(=O)OCC(=O)c2ccc3c(c2)OCCO3)c(C)o1	CYP2C19 inhib 86.5
CSc1ncccc1C(=O)OCC(=O)Nc1cc(C(F)(F)F)ccc1N1CCOCC1	CYP2C9 inh 51.4
O=C(CCn1cccc1)NCCc1ccc(Cl)cc1	CYP2C19 inhib 59
COc1cccc(C2/C(=C(\O)c3c(C)nc4c(C)cccn34)C(=O)C(=O)N2CCCN(C)C)c1OC (stereo unspecified)	none (no result: PostGolgi yeast, PostGolgi ctrl)
CCCCC1CCC(c2nc(-c3ccccn3)no2)CC1 (stereo unspecified)	PostGolgi ctrl 38
CCCCc1ccc(Nc2nc(CCC)cc(=O)[nH]2)cc1	PostGolgi ctrl 51.6
COc1cccc(CNc2ccc3c(c2)ncn3C(C)C)c1OC	CYP2C9 inh 64, CYP2C19 inhib 86
O=C(NCCc1ccncc1)Nc1ccc(Cl)cc1	CYP2C9 inh 96, CYP2C19 inhib 97
Cc1ccc(Cl)cc1NC(=O)c1ccc(CSc2nnnn2C)cc1	none
Cc1nc2scc(-c3ccc(Cl)cc3)c2c(=O)o1	none
Cc1ccccc1C1C(C#N)=C2N=C(N)c3c(sc4c3CCCCC4)N2C2=C1C(=O)CC(C)(C)C2 (stereo unspecified)	none
Cc1cc(Cl)c(S(=O)(=O)NCc2cccnc2)cc1OCC(=O)NC1CCCCC1	CYP2C9 inh 58
O=C(Nc1nc2ccc(F)cc2s1)C1CCCO1 (stereo unspecified)	none
O=C(NCCN1CCOCC1)c1cnn2c(-c3ccccc3)cc(-c3ccccc3)nc12	CYP2C19 inhib 57
